Most compounds without a hit are left out; they make up all but 27% or so of the library.
CYP2C9 inhib: blockers of cytochrome P450 2C9 activity – biochemical, luminescence, ADME assay, primary screen | P11712 | CYP2C9 Supersomes, luciferin-H conversion | inhibition, % at 5 µM | 96,000 tested, 20% active | AID 777, 2007;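 active means blocking of liver enzyme CYP2C9 beyond about 50% at 5 µM, limit read from the data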
CYP2C19 act: human CYP2C19 activators, primary screen, biochemical, luminescence; 96,000 tested, under 10 active; recombinant CYP2C19, luciferin-H EGE luminescence; active compounds read high; 0 = fully inhibited enzyme, 1 = untreated enzyme; activation factor at 5 µM; AID 1025, 2008;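 active means activation factor of at least 2 at 5 µM in the primary screen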
Target sequence (P33261 whole entry, looked up): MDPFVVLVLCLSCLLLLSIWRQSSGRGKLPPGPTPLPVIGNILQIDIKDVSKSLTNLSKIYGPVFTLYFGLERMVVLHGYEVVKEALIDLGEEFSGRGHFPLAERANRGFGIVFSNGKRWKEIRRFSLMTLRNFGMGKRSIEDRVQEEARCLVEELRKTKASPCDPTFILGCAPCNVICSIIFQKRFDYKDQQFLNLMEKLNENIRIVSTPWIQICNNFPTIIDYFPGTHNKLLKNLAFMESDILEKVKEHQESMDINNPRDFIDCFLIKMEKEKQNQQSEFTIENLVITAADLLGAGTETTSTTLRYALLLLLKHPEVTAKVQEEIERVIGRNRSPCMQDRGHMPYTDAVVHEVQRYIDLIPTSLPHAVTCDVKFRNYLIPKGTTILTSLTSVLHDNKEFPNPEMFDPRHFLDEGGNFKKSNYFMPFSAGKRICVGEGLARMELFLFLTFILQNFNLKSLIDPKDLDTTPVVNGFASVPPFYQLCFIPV
CYP2C19 inh: blockers of cytochrome P450 2C19 activity – biochemical, luminescence, ADME assay, primary screen | AID 778, 2007 | 96,000 tested, 21% active | inhibition, % at 5 µM | CYP2C19 Supersomes, luciferin-H EGE luminescence, 30 min;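 active means CYP2C19 inhibition above a set limit at 5 µM in the primary screen, cut at about 50% in these data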
Cav3 T inh: Cav3.2 calcium influx blockers – cell-based, Fluo-4 calcium fluorescence, FDSS, MLSMR library, primary screen; 100,000 tested, 4% active; Cav3.2-expressing cells; active compounds read low; Voltage-dependent T-type calcium channel subunit alpha-1H (Homo sapiens), O95180; AID 449739, 2010; B-score at 10 µM;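 active means single-dose well whose peak fluorescence ratio is a statistical outlier from its plate by either plate-standardised score or position-corrected B-score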
CYP2C9 activ: human CYP2C9 activators, primary screen, biochemical, luminescence; Cytochrome P450 2C9 (Homo sapiens), P11712; recombinant CYP2C9, luciferin-H conversion; active compounds read high; factor 1 = untreated enzyme, 0 = blocked; activation factor at 5 µM; 96,000 tested, 1.4% active; AID 1024, 2008;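 active means activation factor of 2 or more for CYP2C9 at a 5 µM dose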
Hits are given with their value.

What do the screens show for `CC(C)(C)NC(=O)Cn1c(SCC(=O)NCc2cccs2)nc2ccccc21`?
CYP2C9 inhib: inactive; CYP2C19 act: inactive; CYP2C19 inh: inactive; Cav3 T inh: inactive; CYP2C9 activ: inactive

How did COc1cccc(C(CC(=O)Nc2cccc3ccccc23)NC(=O)c2ccccc2)c1 (configuration not stated) do in these assays?
CYP2C9 inhib: 81.0; CYP2C19 act: inactive; CYP2C19 inh: inactive; Cav3 T inh: inactive; CYP2C9 activ: inactive

Results for CSc1nc(C)cc(SCC(=O)Nc2ccccc2)n1 ?
CYP2C9 inhib: 67.4; CYP2C19 act: inactive; CYP2C19 inh: 89.9; Cav3 T inh: inactive; CYP2C9 activ: inactive

Results for COc1ccc(NC(=O)CN2C(=O)CC(C)(C)S(=O)(=O)c3ccccc32)cc1 ?
CYP2C9 inhib: inactive; CYP2C19 act: inactive; CYP2C19 inh: inactive; Cav3 T inh: inactive; CYP2C9 activ: inactive

Results for O=C(c1cccs1)N1CCN(c2ccc(F)cc2)CC1 ?
CYP2C9 inhib: inactive; CYP2C19 act: inactive; CYP2C19 inh: inactive; Cav3 T inh: inactive; CYP2C9 activ: inactive

What do the screens show for `O=C(NCC1CCCO1)C1CCC(=O)N1Cc1ccccc1Cl` (configuration not stated)?
CYP2C9 inhib: inactive; CYP2C19 act: inactive; CYP2C19 inh: inactive; Cav3 T inh: inactive; CYP2C9 activ: inactive

How did CCCn1c2ccccc2c2nnc(SCC(=O)Nc3ncccn3)nc21 do in these assays?
CYP2C9 inhib: 60; CYP2C19 act: inactive; CYP2C19 inh: 52; Cav3 T inh: inactive; CYP2C9 activ: inactive

How did CCC(=O)Nc1ccc(S(=O)(=O)N2CCc3ccccc3C2)cc1 do in these assays?
CYP2C9 inhib: inactive; CYP2C19 act: inactive; CYP2C19 inh: 86; Cav3 T inh: -4.5; CYP2C9 activ: inactive

What do the screens show for `CC(=O)c1ccc(N2CCN(C(=O)CCS(=O)(=O)c3ccc(C)cc3)CC2)cc1`?
CYP2C9 inhib: inactive; CYP2C19 act: inactive; CYP2C19 inh: inactive; CYP2C9 activ: inactive

What do the screens show for `COc1cc(C(=O)Nc2ccc(OCC(=O)O)cc2)cc(OC)c1OC`?
CYP2C9 inhib: inactive; CYP2C19 act: inactive; CYP2C19 inh: inactive; Cav3 T inh: inactive; CYP2C9 activ: inactive

How did COc1ccc(N2C(=O)[C@@H]3[C@H](C2=O)[C@H]2c4ccccc4C=CN2[C@@H]3C(=O)Nc2ccccc2)cc1 do in these assays?
CYP2C9 inhib: 62; CYP2C19 act: inactive; CYP2C19 inh: inactive; Cav3 T inh: inactive; CYP2C9 activ: inactive

Results for O=C(CSc1nnc(CCc2ccccc2)n1-c1ccc(Cl)cc1)NCc1ccccc1 ?
CYP2C9 inhib: 89.3; CYP2C19 act: inactive; CYP2C19 inh: 83.9; Cav3 T inh: -5.89; CYP2C9 activ: inactive

What do the screens show for `Cc1cccc(NC(=O)NNC(=O)c2cc(-c3ccccc3Cl)nc3ccccc23)c1`?
CYP2C9 inhib: 62; CYP2C19 act: inactive; CYP2C19 inh: inactive; Cav3 T inh: inactive; CYP2C9 activ: inactive

How did Cc1ccnc(Sc2ccc([N+](=O)[O-])cc2[N+](=O)[O-])n1 do in these assays?
CYP2C9 inhib: inactive; CYP2C19 act: inactive; CYP2C19 inh: 77.2; Cav3 T inh: inactive; CYP2C9 activ: inactive

What do the screens show for `COc1ccc(-c2nc(-c3ccncc3)no2)cc1OC`?
CYP2C9 inhib: 60; CYP2C19 act: inactive; CYP2C19 inh: 88; Cav3 T inh: inactive; CYP2C9 activ: inactive

What do the screens show for `COc1ccc(OC)c(CN2CCN(C(=O)c3cccc4ccccc34)CC2)c1`?
CYP2C9 inhib: inactive; CYP2C19 act: inactive; CYP2C19 inh: 55.0; Cav3 T inh: inactive; CYP2C9 activ: inactive

How did CCOc1ccc(NC(=O)CCN2CCN(S(=O)(=O)c3cc(Cl)ccc3OC)CC2)cc1 do in these assays?
CYP2C9 inhib: 67.6; CYP2C19 act: inactive; CYP2C19 inh: 96.4; Cav3 T inh: inactive; CYP2C9 activ: inactive

What do the screens show for `Cc1ccc2cc(C(c3nnnn3C3CCCC3)N(Cc3cccnc3)Cc3ccco3)c(=O)[nH]c2c1` (configuration not stated)?
CYP2C9 inhib: 74.1; CYP2C19 act: inactive; CYP2C19 inh: 92.0; Cav3 T inh: inactive; CYP2C9 activ: inactive

What do the screens show for `Cc1ccccc1CSc1nnc(-c2cccs2)n1Cc1ccco1`?
CYP2C9 inhib: inactive; CYP2C19 act: inactive; CYP2C19 inh: 62; Cav3 T inh: -6.5; CYP2C9 activ: inactive

How did O=C(O)COc1ccc2c(c1)OCCO2 do in these assays?
CYP2C9 inhib: inactive; CYP2C19 act: inactive; CYP2C19 inh: inactive; Cav3 T inh: inactive; CYP2C9 activ: inactive

What do the screens show for `Nn1c(SCC(=O)NCc2ccc3c(c2)OCO3)nnc1C1CC1`?
CYP2C9 inhib: inactive; CYP2C19 act: inactive; CYP2C19 inh: inactive; Cav3 T inh: inactive; CYP2C9 activ: inactive

Results for O=C(NC1CC2CCCC(C1)N2CC(=O)N1CCCc2ccccc21)C1CCCCC1 (configuration not stated) ?
Cav3 T inh: inactive

How did Cc1ccc(SCc2nc(-c3ccncc3)no2)cc1 do in these assays?
CYP2C9 inhib: 91; CYP2C19 act: inactive; CYP2C19 inh: 99; Cav3 T inh: inactive; CYP2C9 activ: inactive

What do the screens show for `O=C(CSc1nnnn1-c1cccc(F)c1)Nc1nc2ccccc2s1`?
Cav3 T inh: inactive

How did CN(C1CCCCC1)S(=O)(=O)c1ccc(-n2cnnn2)cc1 do in these assays?
CYP2C9 inhib: inactive; CYP2C19 act: inactive; CYP2C19 inh: 100; Cav3 T inh: inactive; CYP2C9 activ: inactive

What do the screens show for `Cc1cccc(CS(=O)(=O)Cc2ccc(C(=O)NCc3cccnc3)o2)c1`?
CYP2C9 inhib: inactive; CYP2C19 act: inactive; CYP2C19 inh: 82; Cav3 T inh: inactive; CYP2C9 activ: inactive

What do the screens show for `CN(CC(=O)Nc1cccnc1)S(=O)(=O)c1cc(Cl)ccc1Cl`?
CYP2C9 inhib: inactive; CYP2C19 act: inactive; CYP2C19 inh: 80; Cav3 T inh: inactive; CYP2C9 activ: inactive

How did CCOc1cc(S(=O)(=O)NCc2ccco2)c(OCC)cc1-n1cnnn1 do in these assays?
CYP2C9 inhib: 68.6; CYP2C19 act: inactive; CYP2C19 inh: inactive; Cav3 T inh: inactive; CYP2C9 activ: inactive

What do the screens show for `C[C@@H](O)[C@H]1C(=O)N2C(C(=O)O)=C(S[C@@H]3CN[C@H](C(=O)N(C)C)C3)[C@H](C)[C@H]12`?
Cav3 T inh: inactive

Results for COc1cccc(Nc2nc(=O)[nH]nc2C)c1 ?
CYP2C9 inhib: inactive; CYP2C19 act: inactive; CYP2C19 inh: inactive; Cav3 T inh: inactive; CYP2C9 activ: inactive

What do the screens show for `CCCC(=O)Nc1cccc(Oc2nc(C)cc(C)c2C#N)c1`?
CYP2C9 inhib: inactive; CYP2C19 act: inactive; CYP2C19 inh: inactive; Cav3 T inh: inactive; CYP2C9 activ: inactive

How did O=C(NCCOC(=O)c1ccncc1)c1ccccc1 do in these assays?
CYP2C9 inhib: 92; CYP2C19 act: inactive; CYP2C19 inh: 71; Cav3 T inh: inactive; CYP2C9 activ: inactive

Results for O=C(CSc1ncnc2nc[nH]c12)NCCc1ccccc1 ?
CYP2C9 inhib: inactive; CYP2C19 act: inactive; CYP2C19 inh: inactive; Cav3 T inh: inactive; CYP2C9 activ: inactive

How did CCOc1cc(CN2CCOCC2)cc(C(C)=O)c1 do in these assays?
CYP2C9 inhib: inactive; CYP2C19 act: inactive; CYP2C19 inh: inactive; Cav3 T inh: inactive; CYP2C9 activ: inactive

Compound activity deposited in PubChem BioAssay by several laboratories.
